Drawing on PubChem BioAssay AID449762 (Southern Research Specialized Biocontainment Screening …, 2010), this text covers inhibition for 95 molecules.

Usually inhibition stands for the drop in the measured response relative to a control, in per cent.

Molecules are shown by their SMILES. Screen size: about 330,000 compounds; about 1,900 (0.58%) were called active. Roughly 4% stayed inconclusive and do not appear here. The list is a sample of the results. Entries with a potency or affinity are not part of this list. Values without a mark were called inactive. Rule as the data show it: inconclusive = inhibition above about 70% without an active follow-up result; inactive = below that.

This assay is described as follows: M. tuberculosis growth inhibition, HTS (AID 449762).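 Also: bacterial growth assessed after seven days of incubation.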 Particulars: M. tuberculosis H37Rv growth inhibition, 7H9 media; at 25 µM; stronger effect = higher value.
Take `Cc1cc(C)c2nc(-c3ccccn3)cc(C(=O)NCCc3ccc(S(N)(=O)=O)cc3)c2c1`: the inhibition was 2.93%.

For `O=C(CSC1=NC(=O)C(c2ccccc2)C(=O)N1)Nc1cccc(Cl)c1` (stereo not given), the inhibition was -1.6%.

As for `NS(=O)(=O)c1ccc(NC(=O)CSC2=NC(=O)C(c3ccccc3)C(=O)N2)cc1` (stereo not given), the inhibition is -4.16%.

Regarding `CC1CC(NC(=O)CC#N)CC(C)(C)C1` (stereo not given), the inhibition is -2.07%.

For the molecule `CCNC(=O)CC1C(=O)N(c2ccc(C)cc2)C(=O)N1CCc1sccc1C` (stereo not given), the inhibition was -0.52%.

Take `COc1ccc(OC)c(N(CC(=O)Nc2ccccc2)S(=O)(=O)c2ccccc2)c1`: the inhibition was -0.48%.

For `CC(C)(O)c1ccc2c(c1)CCC1C(C)(C(=O)O)CCCC21C` (stereo not given), the inhibition was -2.51%.

Consider `CC1(C(=O)O)CCCC2(C)c3cc(O)ccc3CCC12` (stereo not given), for which the inhibition was -4.51%.

As for `Cc1cc(CN(C)C(=O)C2CCC(=O)N(CCc3ccccc3)C2)n[nH]1` (stereo not given), the inhibition is 8.05%.

For the molecule `CC(=O)Nc1ccc(SC(C)C(=O)NC(N)=O)cc1` (stereo not given), the inhibition is -6.23%.

`NC1=NC[C@@H](Cc2ccc(O)cc2)N1CCc1cccc2ccccc12`: the inhibition is 7.62%.

On to `NC1=NC[C@H](Cc2ccc(O)cc2)N1CCc1cccc(F)c1`, for which the inhibition is -2.28%.

Regarding `Cc1cc(=O)oc2cc(OCC(=O)N3CCCC3)ccc12`, the inhibition is -4.87%.

For `COc1ccccc1CCC(=O)NNC(=O)c1cccs1`, the inhibition is -0.29%.

For the molecule `CCCCCCCCCCOC(=O)Cn1c(COc2ccccc2)[n+](C)c2ccccc21`, the inhibition was 49.6%.

Turning to `CCCCCCCCCCOC(=O)Cn1c(COc2ccccc2OC)[n+](C)c2ccccc21`, the inhibition is 54.7%.

On to `COc1ccc([C@H]2CC(=O)C=C(c3ccc(Br)c4ccccc34)C2)cc1`, for which the inhibition was 67.8%.

On to `COc1ccc([C@H]2CC(=O)C=C(c3cc4ccccc4c4ccccc34)C2)cc1`, for which the inhibition was -1.17%.

Regarding `COc1ccc(-c2[nH]ncc2CN2CCCOc3c(cccc3OC)C2)c(OC)c1`, the inhibition was 9.33%.

With `O=C1CCCN1CCC(=O)N1CCCC(Nc2ccc(F)cc2)C1` (stereo not given), the inhibition was -9.8%.

Turning to `OC(CN1CCN(c2ccccc2Cl)CC1)c1ccccc1` (stereo not given), the inhibition was 2.61%.

Consider `C/C(CC(=O)Nc1cc(Cl)ccc1C)=N\NC(N)=O`, for which the inhibition is 4.8%.

As to `CC(=O)Nc1ccc(NC(=O)C/C(C)=N/NC(N)=S)cc1`, the inhibition was 3.29%.

On to `COc1ccc(C2(c3ccc(OC)cc3)NC(=O)N(CC(=O)Nc3ccc(C(=O)N(C)C)cc3)C2=O)cc1`, for which the inhibition is -1.84%.

For the molecule `CCN=c1scc(-c2ccco2)n1/N=C/c1ccc(O)cc1`, the inhibition was 28.5%.

With `CC(C)N=c1scc(-c2ccco2)n1/N=C/c1ccc(O)c(O)c1`, the inhibition is 9.93%.

On to `COc1ccc(S(=O)(=O)Nc2ccccc2N2CCOCC2)cc1OC`, for which the inhibition was 3.88%.

In the case of `CC(Nc1cc(C)cc(C)c1)=[N+](C)CCNS(=O)(=O)c1ccc(Cl)cc1`, the inhibition is -13.9%.

With `Cc1ccc(-c2nsc3c(N4CCC(C(N)=O)CC4)ncnc23)cc1`, the inhibition was -5.48%.

As to `O=c1c(C=NCc2ccccc2)c(NCc2ccccc2)nc2ccccn12`, the inhibition is 11.6%.

As to `COc1ccc(C(=O)N/C(N)=N/c2nc3ccccc3o2)cc1`, the inhibition was 43%.

As for `COC(=O)CSc1nc2ccccc2o1`, the inhibition is 20%.

Regarding `O=C(O)c1ccc(NS(=O)(=O)c2ccc3c(c2)OCCCO3)cc1`, the inhibition was 5.48%.

For `COc1ccc(N(CC(=O)NC2CCCCCC2)S(=O)(=O)c2ccccc2)cc1Cl`, the inhibition is 11.1%.

Turning to `O=[N+]([O-])c1cc(-c2ccc(/C=N/n3cnnc3)o2)ccc1Cl`, the inhibition is 16.1%.

Take `O=[N+]([O-])c1ccc(Cl)c(-c2ccc(/C=N/n3cnnc3)o2)c1`: the inhibition was -1.71%.

Take `C/C=C1\COC(C(=O)NCCCN2CCCC2=O)(C(F)(F)F)C=C1C=C(C)C` (stereo not given): the inhibition is 2.64%.

As for `NC(=O)CSC1=Nc2ccccc2C2=NC(c3ccccc3)C(=O)N12` (stereo not given), the inhibition was 4.02%.

As to `CN(C(=O)CSC1=Nc2ccccc2C2=NC(c3ccccc3)C(=O)N12)C1CCCCC1` (stereo not given), the inhibition is -5.75%.

As to `NC(=O)Cn1nc(-c2ccccc2)nc1-c1ccccc1`, the inhibition is -2.98%.

In the case of `CCn1c(-c2ccccc2)ccc(C#N)c1=O`, the inhibition was -2.43%.

`CCOC(=O)Cn1nnc(-c2ccccc2)n1`: the inhibition is -9.53%.

As for `CCOC(=O)Cn1c(-c2ccccc2)cc(SC)c(C#N)c1=O`, the inhibition was 13.1%.

As for `COc1cc2cnc(-c3ccccc3)cc2cc1OC`, the inhibition is 61.6%.

With `CN(C)/C=N/NC(=O)c1ccc(Cl)cc1`, the inhibition is -3.16%.

For `O=C(CCCCCn1nnc2ccccc2c1=O)Nc1ccccc1F`, the inhibition was -1.21%.

For the molecule `COc1ccc(CNC(=O)CN(Cc2ccc(Cl)cc2)S(=O)(=O)c2ccccc2)cc1`, the inhibition is -11.8%.

For the molecule `CCC(=O)Nc1cc(-c2nn(C)c(=O)c3ccccc23)ccc1N1CCCCC1`, the inhibition is -0.54%.

As for `CC(=O)Nc1cc(-c2nn(C)c(=O)c3ccccc23)ccc1N1CCCCC1`, the inhibition was 5.24%.

As for `CC(=Nc1ccc2c(c1)CCC2)c1c(O)n(-c2ccccc2)c(=O)[nH]c1=O`, the inhibition is 0.86%.

Regarding `Cc1cccc(CS(=O)(=O)Cc2ccc(C(=O)NCCCN3CCOCC3)o2)c1`, the inhibition was -7.1%.

As for `COc1cc(Cl)c(C)cc1NC(=O)COC(=O)C(NS(=O)(=O)c1ccc(Cl)cc1)C(C)O` (stereo not given), the inhibition was -9.26%.

In the case of `Cc1ccc(NC(=O)COC(=O)C(NS(=O)(=O)c2ccc(Cl)cc2)C(C)O)cc1` (stereo not given), the inhibition was -2.52%.

Take `OCC(CBr)(CBr)CBr`: the inhibition is -6.91%.

With `CCC1=NC(c2ccc(OC)cc2)N(O)C1(C)C` (stereo not given), the inhibition was -1.62%.

As to `CC(O)(CS(=O)(=O)Cc1ccccc1)C(=O)Nc1cccc(C(F)(F)F)c1` (stereo not given), the inhibition was 8.28%.

Turning to `C(=N\Nc1nc(Nc2ccccc2)nc(N2CCOCC2)n1)/c1c[nH]c2ccccc12`, the inhibition is 41.1%.

Regarding `Cc1[nH]c2ccccc2c1/C=N/Nc1nc(Nc2ccc(F)cc2)nc(N2CCOCC2)n1`, the inhibition is 62.1%.

For `O=c1[nH]c(C2CCN(S(=O)(=O)c3ccc4c(c3)OCCO4)CC2)nc2c1nnn2Cc1ccc(F)cc1`, the inhibition is 37.9%.

For `Cc1ccc(C)c(S(=O)(=O)N2CCC(c3nc4c(nnn4Cc4ccc(F)cc4)c(=O)[nH]3)CC2)c1`, the inhibition is 7.99%.

`Cn1c(CC(=O)Nc2ccc(F)cc2)c(Sc2ccccc2)c2ccccc21`: the inhibition is 3.85%.

Take `NC(=O)C1CCCN(C(=S)NCc2ccc3c(c2)OCO3)C1` (stereo not given): the inhibition was -1.44%.

On to `CCOc1cc(/C=C/C(=O)OCC(=O)NCC2CCCO2)cc(Cl)c1OC` (stereo not given), for which the inhibition is 1.07%.

As to `O=C(C1CC1)N1N=C(c2ccc(Cl)cc2)CC1(O)C(F)(F)F` (stereo not given), the inhibition was 49%.

Regarding `O=C(c1ccc(Cl)cc1)N1CCCC(c2ccccc2)=N1`, the inhibition was 2.03%.

Regarding `CCN(CCO)C(=S)Nc1cc(S(=O)(=O)N(C)C)ccc1C`, the inhibition is -0.4%.

Regarding `CCOC(=O)c1c(C)[nH]c(C(=O)N2CCN(c3ccc(OC)cc3)CC2)c1C`, the inhibition is 53.5%.

`CCOC(=O)c1[nH]c(C)c(C(=O)N2CCN(c3ccc(OC)cc3)CC2)c1C`: the inhibition was -0.98%.

On to `C[C@H](CO)N1C[C@H](C)[C@H](CN(C)Cc2ccncc2)Oc2ccc(NC(=O)Nc3ccc(C(F)(F)F)cc3)cc2CC1=O`, for which the inhibition was 62.2%.

With `CN(C)CCCNC(=O)c1ccc(-c2ccccc2)cc1`, the inhibition is -5.39%.

For the molecule `C=CCNC(=O)c1ccc(-c2nc(-c3ccccc3)cs2)cc1`, the inhibition was 1.66%.

As to `O=C(NN=C1CCCC1)c1cccc(O)c1`, the inhibition was -8.1%.

As for `CCCNC(=O)CSc1n[nH]c(=O)n1CCc1ccccc1`, the inhibition is 7.69%.

Turning to `CCOC(=O)c1c(NC(=O)CCN2C(=O)c3cccc([N+](=O)[O-])c3C2=O)sc(C(=O)OC(C)C)c1C`, the inhibition was 3.56%.

As to `CCOc1ccc(Nc2nc(-c3cccnc3)cs2)cc1`, the inhibition was 4.09%.

Turning to `CCOc1ccc(NC(=O)CC2CC(C)(C)OC2=O)cc1` (stereo not given), the inhibition was -2.88%.

Consider `CC(=O)Nc1ccc(NC(=O)C(C)OC(=O)c2cc(S(=O)(=O)N(C)C)ccc2N2CCCC2)cc1` (stereo not given), for which the inhibition is 1.92%.

On to `Cc1ccc(C2=NC(C)(C)NC2=O)cc1`, for which the inhibition was 11.8%.

Turning to `O/N=C/c1ccnc(SCc2ccccc2)n1`, the inhibition was 16.4%.

With `CSc1nccc(N/N=C/c2ccccc2)n1`, the inhibition was 0.53%.

For the molecule `CC(CN1CCC(O)CC1)c1ccccc1` (stereo not given), the inhibition is -0.24%.

As for `Clc1ccccc1CNC1CN2CCC1CC2` (stereo not given), the inhibition is -2.13%.

Take `FC(F)(Cl)c1nnc2ccc(Sc3ccccn3)nn12`: the inhibition is 2.59%.

With `FC(F)(F)c1nnc2ccc(N3CCCC3)nn12`, the inhibition was -7.59%.

Consider `O=C(OCc1c(F)cccc1Cl)c1cnc2ccccc2n1`, for which the inhibition is 48.8%.

For `COC(=O)c1cnc2ccccc2n1`, the inhibition is -3.05%.

Take `CC(C)C(NS(=O)(=O)c1cccs1)C(=O)NCCCN1CCCCCC1` (stereo not given): the inhibition is -1.69%.

In the case of `COc1ccc(OCCCC(=O)Nc2ccc(N3CCCCC3)cc2)cc1`, the inhibition was -1.89%.

As to `CCCc1nnc(NC(=O)CCC(=O)N2CCN(c3nc(C)cc(C)n3)CC2)s1`, the inhibition was 0.06%.

`COc1ccc(S(=O)(=O)Cc2ccc(C(=O)NCCCN3CCc4ccccc4C3)o2)cc1`: the inhibition is -0.56%.

On to `COc1cccc(OC)c1OCCCCc1c(C)n[nH]c1C`, for which the inhibition is 4.51%.

With `COc1cccc(OC)c1OCCCCCc1c(C)n[nH]c1C`, the inhibition was -7.6%.

In the case of `COCC(C)NC(=O)Cc1ccc(F)cc1` (stereo not given), the inhibition is -4.61%.

Turning to `O=C(NC1CCN(Cc2ccccc2)CC1)c1cccc(S(=O)(=O)Nc2ccc(F)cc2)c1`, the inhibition was 37.8%.

As for `COc1ccc(NS(=O)(=O)c2cccc(C(=O)NC3CCN(Cc4ccccc4)CC3)c2)cc1`, the inhibition is 6.7%.
